Screening data: PubChem BioAssay, National Center for Advancing Translational Sciences (NCATS)
FLuc inh – qHTS Assay for Inhibitors of Firefly Luciferase; Luciferin 4-monooxygenase (Photinus pyralis), P08659; purified firefly luciferase, luminescence, 8 min; Potency, µM (series often up to 57.1 µM), hits mostly inhibitors; hit rate 2.2% among 72,000; AID 411, 2009; active = well fitted inhibition curve with a large enough effect; inconclusive = small, poorly fitted or top-dose-only effect; also: nearly all actives have a fitted effect of over 40% in size
Target sequence (P08659 whole entry, looked up): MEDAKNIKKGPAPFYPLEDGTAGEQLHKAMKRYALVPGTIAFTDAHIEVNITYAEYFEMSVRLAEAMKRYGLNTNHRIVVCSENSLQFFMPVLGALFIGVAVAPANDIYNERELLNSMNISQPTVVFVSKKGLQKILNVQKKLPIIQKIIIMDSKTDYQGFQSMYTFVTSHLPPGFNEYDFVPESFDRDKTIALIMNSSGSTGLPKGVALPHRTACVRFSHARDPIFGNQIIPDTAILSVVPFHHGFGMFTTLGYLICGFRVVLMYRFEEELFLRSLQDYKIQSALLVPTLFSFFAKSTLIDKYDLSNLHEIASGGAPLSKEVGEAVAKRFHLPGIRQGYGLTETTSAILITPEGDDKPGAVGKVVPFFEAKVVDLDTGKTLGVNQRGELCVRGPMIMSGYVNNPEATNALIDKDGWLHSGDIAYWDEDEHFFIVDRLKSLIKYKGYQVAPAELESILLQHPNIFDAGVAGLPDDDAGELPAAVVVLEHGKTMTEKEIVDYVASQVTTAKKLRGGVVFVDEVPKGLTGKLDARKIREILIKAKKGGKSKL
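Firefly luciferase (PKLight detection mix) with 10 uM ATP in pH 7.2 imidazole buffer (KCl, MgCl2, Tween 20, BSA). Compounds tested across a concentration series (qHTS). Luminescence read after 8 min at ambient temperature.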
PK Bst – Pyruvate Kinase; purified pyruvate kinase, luminescence ATP production; ribose 5-phosphate activator present at AC10; Potency, µM; hit rate 1.2% among 51,000; in the data active = potency below about 11 µM; inconclusive = mostly about 12 µM to 25 µM;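 the screen sought inhibitors and activators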
GBA activity – Glucocerebrosidase. hit rate 1.1% among 48,000. purified enzyme, resorufin glucoside fluorescence (screen aimed at inhibitors), 20 min. Lysosomal acid glucosylceramidase (Homo sapiens), P04062. Potency, µM; in the data active = potency below about 15 µM; inconclusive = mostly about 16 µM to 33 µM;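 also: the screen sought inhibitors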
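Wild-type enzyme at 0.2 nM final in 50mM citric acid/KH2PO4, 10mM sodium taurocholate, 0.01% tween-20, pH 5.9, with resorufin beta-D-glucopyranoside at 30 uM final. Compounds titrated, 20 min at RT, red fluorescence read; AC50 from titration.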
Each line names hits and unclear results; the compound was inactive in the other large screens. Compounds with a hit are over-represented: about 3.2% of the library has one in this group of screens.

COc1ccccc1NC(=O)CN1CCN(CC(=O)Nc2ccc(OCc3ccccc3)cc2)CC1	GBA activity 10.2
Cn1cc(SCC(=O)NCc2ccc3c(c2)OCO3)c2ccccc21	none (no result: PK Bst, GBA activity)
CC(C)(C)n1ncc2c(=O)n(CC(=O)NCCc3ccccc3)cnc21	none
NS(=O)(=O)c1cc2c(cc1Cl)N[C@@H]([C@@H]1C[C@@H]3C=C[C@H]1C3)NS2(=O)=O	none (no result: PK Bst, GBA activity)
O=C(CN1CCC(c2nc3ccccc3[nH]2)CC1)Nc1ccc2c(c1)OCO2	GBA activity 13.7
O=C(CN1CCOCC1)Nc1ccc(S(=O)(=O)N2CCCCCC2)cc1	PK Bst inconclusive (no result: GBA activity)
CCN1C(=O)[C@H]2[C@H]3[C@H](O)[C@H](O)C/C(=N/OCC[C@H]4C=C[C@H](OC(C)=O)[C@@H](COC(C)=O)O4)[C@@H]3CC[C@@H]2C1=O	none (no result: PK Bst, GBA activity)
Cc1cccc2cc3c(N)c(C(=O)N4CCOCC4)sc3nc12	FLuc inh 15.8µM, PK Bst inconclusive
COc1ccc(OC)c(Nc2nc(N)nc(-c3cc4ccccc4o3)n2)c1	GBA activity inconclusive
COc1ccc2ccccc2c1C1CC(=O)N2CN(C)CSC2=C1C#N (stereo not given)	FLuc inh inconclusive, GBA activity 14.5
COc1ccccc1CN1CCCC2(CCN(C(=O)c3cc(C(F)(F)F)cc(C(F)(F)F)c3)CC2)C1	none (no result: PK Bst, GBA activity)
CCOC(=O)c1cnn(-c2cc(C)nc3c(-c4ccccc4)cnn23)c1N	none
COc1ccc(-c2ncc3ccccn23)cc1	FLuc inh 16µM (no result: PK Bst)
Nc1c(-c2ccccc2)n[nH]c1-c1ccccc1	FLuc inh inconclusive (no result: PK Bst)
O=S(=O)(Nc1cccnc1)c1cccc2cccnc12	none (no result: PK Bst, GBA activity)
Cc1ccc(S(=O)(=O)N[C@@H]2COC(=O)C/C=C\[C@H](C)COC(=O)N[C@@H](C)C(=O)C/C=C\[C@H]2C)cc1	none (no result: PK Bst, GBA activity)
O=C(Oc1ccc(OC(=O)N2CCOCC2)cc1)c1ccccc1	GBA activity 8
Cc1ccc([C@@]2(C)CC/C(=N/N=C3\CC[C@](C)(c4ccc(C)c(C)c4)c4cc(C)c(C)cc43)c3cc(C)c(C)cc32)cc1C	none (no result: PK Bst, GBA activity)
CC(C)CN1C(=O)c2ccc(C(=O)Nc3nccs3)cc2C1=O	FLuc inh 13µM (no result: PK Bst, GBA activity)
O=C(Nc1nc2ccccc2[nH]1)C1CCCO1 (stereo not given)	none (no result: PK Bst, GBA activity)
Cn1cccc1C(=O)N1CCC2(CCCN(c3cccc(-c4ccccc4)c3)C2)CC1	none (no result: PK Bst, GBA activity)
COc1ccc(N(CC(O)Cn2nnc3ccccc32)S(=O)(=O)c2ccc(C)cc2)cc1 (stereo not given)	PK Bst 5.7
Cc1nc2c3cnn(-c4ccccc4)c3ncn2n1	none (no result: PK Bst)
CN(C)c1ccnc(-c2cccc(NS(C)(=O)=O)c2)n1	none (no result: PK Bst, GBA activity)
COc1cc(OC)cc(C(=O)Nn2c(C)nc3ccccc3c2=O)c1	none
CCOC(=O)C1CCN(c2nc3ccccc3nc2C(C#N)C(=O)OC(C)C)CC1 (stereo not given)	none (no result: GBA activity)
N#CC1=C(N)NC(SCc2ccccc2)=C(C#N)C12CCCCC2	none (no result: PK Bst, GBA activity)
CC(C)CN1C(=O)c2ccc(C(=O)Nc3ccncc3)cc2C1=O	GBA activity inconclusive
N=C1C(c2ccccc2)=C(O)C2CCc3ccccc3N12 (stereo not given)	none (no result: PK Bst)
Fc1ccc(-c2nc3n(n2)Cc2ccccc2-3)cc1	FLuc inh 4µM, PK Bst 2.5
COc1ccc(C(=O)Nc2nccs2)cc1OC	none (no result: PK Bst, GBA activity)
COc1ccc(O)c(-c2cc(-c3cccc(Br)c3)n[nH]2)c1	none (no result: PK Bst, GBA activity)
Cc1ccc(-c2ccccc2NC(=O)C2C3C=CC(C3)C2C(=O)O)o1 (stereo not given)	none (no result: GBA activity)
CC(=O)c1cccc(NC(=O)c2cnn3ccccc23)c1	FLuc inh 13µM (no result: PK Bst, GBA activity)
CC(=O)c1cc2c(cc1NS(=O)(=O)c1ccc3c(c1)OCCO3)OCO2	none
Clc1ccccc1C(Nc1cnccn1)Nc1cnccn1	none (no result: PK Bst, GBA activity)
Cc1cc(NCCCN2CCOCC2)n2ncc(-c3ccccc3)c2n1	FLuc inh 12.6µM (no result: PK Bst)
COc1ccc(C)cc1NC(=O)CN(Cc1nnc(-c2ccc(Cl)cc2)o1)C1CCCC1	PK Bst 4.71
COc1ccc(-c2nnc(-c3ccc(N(C)C)cc3)o2)cc1	none
COc1ccc2cnn(Cc3ccccc3)c(=O)c2c1OC	PK Bst inconclusive
O=C(CN1CCOCC1)Nc1ccc(-c2nc3ccccc3[nH]2)cc1	FLuc inh 15.8µM (no result: GBA activity)
c1ccc(-c2nn3c(Cn4nnc5ccccc54)nnc3s2)cc1	none
CCCCCN=c1ccn(Cc2ccccc2)c2ccccc12	FLuc inh 25.1µM (no result: PK Bst, GBA activity)
CCSC1=C(C#N)C2(CCCCC2)C(C#N)=C(N)N1	FLuc inh 15.8µM
CCc1nnc(NC(=O)CSc2nnc(-c3ccccc3OC)n2-c2ccccc2)s1	none
CCCc1cc(C(=O)Nc2nccs2)cs1	FLuc inh 7.9µM, PK Bst inconclusive (no result: GBA activity)
O=C(OCc1nnc(-c2ccc(Cl)cc2)o1)c1ccc(=O)n(Cc2ccccc2)n1	PK Bst 9.84
CC(=O)OC[C@@H]1O[C@@H](O/N=C2/C[C@@H](O)[C@@H](O)[C@@H]3[C@@H]4C(=O)N([C@@H](C)c5ccccc5)C(=O)[C@H]4CC[C@H]23)[C@H](OC(C)=O)[C@H](OC(C)=O)[C@@H]1OC(C)=O	none (no result: PK Bst, GBA activity)
CCN(CC)C[C@@H]1CCCCN1CC(=O)N1c2ccccc2C(=O)Nc2cccnc21	none (no result: PK Bst, GBA activity)
COc1cccc(Nc2ncc3nc(-c4cc(F)cc(F)c4)c(=O)n(CCC#N)c3n2)c1	none (no result: PK Bst, GBA activity)
COC(=O)[C@@H]1[C@@H]2C[C@H]3c4[nH]c5ccccc5c4CCN3C[C@@H]2CC[C@@H]1OS(=O)(=O)O	none (no result: PK Bst, GBA activity)
Cc1noc(C)c1C(=O)OCC(=O)c1c[nH]c2ccccc12	FLuc inh 15.8µM, GBA activity 8.3 (no result: PK Bst)
O=C(O)CCCC(=O)Nc1cccc(-c2nc3ccccc3[nH]2)c1	FLuc inh 20µM (no result: PK Bst)
O=C(c1cccc(F)c1)N1CCC2(CCCN(c3ccccn3)C2)CC1	none (no result: PK Bst, GBA activity)
Cc1cc(NCCOCCO)n2ncc(-c3ccc(Cl)cc3)c2n1	FLuc inh 6.31µM, PK Bst 6.73
Cc1cc(NC(=O)c2oc3ccccc3c2C)ccc1-n1cnnn1	FLuc inh 10µM (no result: GBA activity)
COc1ccc(-c2nnc(-c3ccc(N)cc3)o2)cc1	FLuc inh 7.94µM, PK Bst 3.27
CN1/C(=C\C(=O)c2cccs2)Sc2ccccc21	FLuc inh 6.31µM, PK Bst 6.56
CCc1nnc(NC(=O)CCC(=O)Nc2ccccc2)s1	none (no result: GBA activity)
Cc1c(C(=O)O)c(O)cc2c1C(=O)c1c(O)c([C@@H]3O[C@H](CO)[C@@H](O)[C@H](O)[C@@H]3O)c(O)c(O)c1C2=O	none (no result: PK Bst, GBA activity)
COc1ccc(-c2nnc(SCC(=O)c3ccc(C)o3)o2)cc1	none
CCc1nnc(NC(=O)c2ccncc2)s1	none
C=CCOC(=O)C(C#N)c1nc2ccccc2nc1N1CCC(C(=O)OCC)CC1 (stereo not given)	none (no result: GBA activity)
COc1ccc(-c2[nH]ncc2-c2ccc3c(c2)OCCO3)c(O)c1	none
O=C(Nc1cnn(C23CC4CC(CC(C4)C2)C3)c1)c1cnn2cccnc12	FLuc inh 2.51µM, PK Bst inconclusive, GBA activity inconclusive
COc1ccc(C(=O)[C@H](Br)[C@H](Br)C(=O)O)cc1	none (no result: PK Bst, GBA activity)
C=CC[C@@H]1C=C[C@@H](O/N=C\[C@@H](NS(=O)(=O)c2ccc(C)cc2)[C@H](C)/C=C\CC(=O)OC)[C@@H](CO)O1	none (no result: PK Bst, GBA activity)
C=C[C@@](C)(O)CC[C@H]1[C@]2(C)CCCC(C)(C)[C@H]2CC[C@]1(C)O	none (no result: PK Bst, GBA activity)
COc1cc(OC)c(C2CC(=O)N3CN(C)CSC3=C2C#N)cc1OC (stereo not given)	none (no result: PK Bst, GBA activity)
Cc1ccc(-c2nnc(SCC(=O)O)n2N)cc1	none
O=C(N=c1nc2ccccn2s1)c1ccccc1	FLuc inh 0.794µM, PK Bst 1.14
COc1cc([C@H](O)CO)ccc1O	none (no result: PK Bst, GBA activity)
O=C1C(=O)c2ccccc2C(O)=C1Cc1ccccc1	none (no result: PK Bst, GBA activity)
Cc1noc(C)c1S(=O)(=O)Nc1ccc(C(=O)NC2CCCCC2C)cc1 (stereo not given)	GBA activity inconclusive
CCOC(=O)CNC(=O)c1cnn2cccnc12	none
Cc1ccccc1-c1nnc(-c2ccc(Cl)cc2)o1	none (no result: PK Bst, GBA activity)
CCOC(=O)C1CCN(c2nc3ccccc3nc2C(C#N)C(=O)OCCOC)CC1 (stereo not given)	PK Bst 2.28 (no result: GBA activity)
Brc1ccccc1-c1nnc(-c2cccnc2)o1	FLuc inh inconclusive
